Test results as given in PubChem BioAssay (Tox21).
Values without a mark were called inactive. Inconclusive results are not listed. A call without a number means that no potency is given here. The source made the active and inactive calls. Unless noted, calls come from the whole dose curve.

Assays:
[1] = Nuclear factor erythroid 2-related factor 2/antioxidant responsive element (Nrf2/ARE) small molecule agonists: qHTS cell viability counter screen in human keratinocytes (AID 1919968; active = well fitted curve in the direction sought with a large enough effect in the repeat runs; an effect the other way counts as inactive or inconclusive; note: nearly all actives have a fitted effect of over 55% in size; note: potency is the fitted concentration of half-maximal effect)
Procedure, shortened: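 After a 5 h attachment period, ARE-reporter keratinocytes were dosed with compounds in DMSO and then cultured 23 h at 37 C. Cell viability came from CellTiter-Fluor signal read after a further 1 h.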

[2] = Nuclear factor erythroid 2-related factor 2/antioxidant responsive element (Nrf2/ARE) small molecule agonists: luciferase reporter gene qHTS assay in human keratinocytes (AID 1919969); note: nearly all actives have a fitted effect of over 35% in size; note: potency is the fitted concentration of half-maximal effect
[3] = G protein-coupled receptor (GPCR) small molecule agonists, calcium flux assay: HEK293 wild type cell line counter screen (AID 1920065)
Procedure, shortened: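 Calcium-sensitive dye, loaded 1 h at 37 C into cells cultured 18 h, reports compound-evoked calcium release as fluorescence (Ex/Em 480/540), measured over 3 min. Agonist mode; 15-point titrations, triplicate.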

[4] = p53 small molecule agonists, cell-based qHTS assay with human liver microsomes (AID 1963577)
Procedure, shortened: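 Fluorescence of the beta-lactamase reporter in p53RE-bla cells, detected with LiveBLAzer substrate (2 h, room temperature, dark), served as the read-out after 16 h compound exposure at 37 C with human liver microsomes and NADPH, each 0.5 mg/mL final.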

[5] = p53 small molecule agonists, cell-based qHTS assay with rat liver microsomes (AID 1963578)
Procedure, shortened: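 Cells carrying a p53 response element–beta-lactamase reporter were plated and rested 5 h, then dosed with compound in DMSO plus rat liver microsomes and NADPH, each at 0.5 mg/mL final. After 16 h at 37 C, LiveBLAzer substrate was added for 2 h.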

[6] = p53 small molecule agonists, cell-based qHTS assay with human liver microsomes: qHTS cell viability counter screen (AID 1963579); note: nearly all actives have a fitted effect of over 45% in size; note: potency is the fitted concentration of half-maximal effect
Procedure, shortened: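 Cytotoxicity counter screen: p53RE-bla, 4,000 cells/well; 5 h settle, 37 C/5% CO2; cpd + HLM 0.5 mg/mL + NADPH 0.5 mg/mL (final); 16 h, 37 C; CellTiter-Glo, 30 min RT, luminescence.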

[7] = p53 small molecule agonists, cell-based qHTS assay with rat liver microsomes: qHTS cell viability counter screen (AID 1963580); note: nearly all actives have a fitted effect of over 45% in size
Procedure, shortened: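 Intracellular ATP, by CellTiter-Glo luminescence, defines viability. HCT-116 p53RE-bla cells, 4,000 per well, were compound-treated in the presence of rat liver microsomes and NADPH for 16 h at 37 C.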

[8] = p53 small molecule agonists, cell-based qHTS assay: qHTS cell viability counter screen (AID 1963581); note: nearly all actives have a fitted effect of over 45% in size; note: potency is the fitted concentration of half-maximal effect
Procedure, shortened: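 Following 5 h attachment, HCT-116 p53RE-bla cells took up compound for 16 h at 37 C; the reporter was read with B/G FRET substrate (2 h RT), and viability then via CellTiter-Glo ATP luminescence.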

[9] = p53 small molecule agonists, cell-based qHTS assay (AID 1963582; active = well fitted activation curve with a large enough effect in the signal ratio in the repeat runs, not every such curve was filed as active; the % refers to the signal ratio; note: potency is the fitted concentration of half-maximal effect)
Procedure, shortened: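 In this cell-based concentration-response screen, a p53 response element drives beta-lactamase; cells received DMSO-borne compounds after 5 h culture and were incubated a further 16 h before FRET substrate development.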

[10] = molecular target: 5-hydroxytryptamine receptor 2A (Homo sapiens) (UniProt P28223); experiment: 5-hydroxytryptamine receptor 2A (HTR2A) small molecule agonists, cell-based qHTS assay (AID 1963587); note: nearly all actives have a fitted effect of over 30% in size; note: potency is the fitted concentration of half-maximal effect
Procedure, shortened: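 Kinetic calcium-flux fluorescence (2 min, 1 sec intervals) after compound addition in agonist mode. HTR2A-CHO cells were cultured 18 h, then dye-loaded 1 h at 37 C.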

[11] = molecular target: Muscarinic acetylcholine receptor M1 (Homo sapiens) (UniProt P11229); experiment: Cholinergic receptor muscarinic 1 (CHRM1) small molecule antagonists, cell-based qHTS assay (AID 1963588); note: nearly all actives have a fitted effect of over 40% in size; note: potency is the fitted concentration of half-maximal effect
Procedure, shortened: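 CHRM1-CHO calcium-flux assay, antagonist mode. Cells were seeded 18 h, dye-loaded 1 h at 37 C and given compound for 5 min at RT, then acetylcholine was added at 50nM. FDSS fluorescence was read 3 min; 15 concentrations, three runs.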

[12] = molecular target: Muscarinic acetylcholine receptor M1 (Homo sapiens) (UniProt P11229); experiment: Cholinergic receptor muscarinic 1 (CHRM1) small molecule agonists, cell-based qHTS assay (AID 1963589); note: nearly all actives have a fitted effect of over 35% in size
Procedure, shortened: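 Measures agonist-induced intracellular calcium rise. Stable human CHRM1 CHO line, 1 h dye load at 37 C, compounds from DMSO, kinetic fluorescence read.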

[13] = cAMP Responsive Elements (CRE) small molecule agonists, cell-based qHTS assay (AID 1963590); note: potency is the fitted concentration of half-maximal effect
Procedure, shortened: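 A CRE-responsive beta-lactamase reporter in HEK 293T cells was used. Treatment ran 3 h at 37 C; detection used LiveBLAzer B/G FRET substrate for 2 h at room temperature.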

[14] = cAMP Responsive Elements (CRE) small molecule antagonists, cell-based qHTS assay (AID 1963591; active = well fitted inhibition curve with a large enough effect in the signal ratio in the repeat runs, not every such curve was filed as active; the % refers to the signal ratio)
Procedure, shortened: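 HEK293T cells carrying a CRE-driven beta-lactamase reporter receive compound and NKH477 (0.25 uM final) for 3 h. Fluorescence from LiveBLAzer B/G FRET substrate is read after 2 h at room temperature.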

[15] = molecular target: Beta-2 adrenergic receptor (Homo sapiens) (UniProt P07550); experiment: Adrenergic beta2 receptor (ADRB2) small molecule antagonists, cell-based qHTS assay (AID 1963592); note: series mostly up to about 92 µM; nearly all actives have a fitted effect of over 50% in size
Procedure, shortened: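 Cells (CHO, stable ADRB2 overexpression) incubated 18-20hr at 37C; compounds added from DMSO; agonist mix (1nM isoproterenol, 100uM IBMX, 25uM Ro-20-1724) added; 0.5hr RT; d2-cAMP and anti-cAMP-cryptate added; 1hr RT; 665/615 nm read.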

[16] = molecular target: D(2) dopamine receptor (Homo sapiens) (UniProt P14416); experiment: Dopamine D2 receptor (DRD2) small molecule agonists, cell-based qHTS assay (AID 1963594); note: nearly all actives have a fitted effect of over 35% in size
Procedure, shortened: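 cAMP accumulation in DRD2-HEK293 cells measured by HTRF after 1 h detection; compounds added 10 min before NKH477 (200nM […]) forskolin-analogue stimulation, 30 min at room temperature, with Ro20-1724 present at 0.1 mM final.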

[17] = molecular target: 5-hydroxytryptamine receptor 2A (Homo sapiens) (UniProt P28223); experiment: 5-hydroxytryptamine receptor 2A (HTR2A) small molecule antagonists, cell-based qHTS assay (AID 1963586); note: nearly all actives have a fitted effect of over 45% in size
Procedure, shortened: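 Antagonist-mode intracellular calcium assay: DOI (4 nM) added after 5 min compound pre-incubation at room temperature to dye-loaded HTR2A-CHO cells. Fluorescence followed for 3 min, sampled every second.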

[18] = molecular target: D(2) dopamine receptor (Homo sapiens) (UniProt P14416); experiment: Dopamine D2 receptor (DRD2) small molecule antagonists, cell-based qHTS assay (AID 1963595; active = well fitted inhibition curve with a large enough effect in the signal ratio in the repeat runs, with a control signal flat; the % refers to the signal ratio; note: potency is the fitted concentration of half-maximal effect)
Procedure, shortened: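 In this cell-based antagonist screen, compounds act for 10 min at room temperature before a 30 min challenge with 12 nM quinpirole and 200 nM NKH477. cAMP is quantified by HTRF competition in DRD2-HEK293 cells containing 0.1 mM Ro20-1724.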

[19] = molecular target: KiSS-1 receptor (Homo sapiens) (UniProt Q969F8); experiment: Human kisspeptin (KISS1R) small molecule agonists, calcium flux assay in KISS1R-HEK293 cells (AID 1920064; active = well fitted curve in the direction sought with a large enough effect in the repeat runs; an effect the other way counts as inactive or inconclusive)
Procedure, shortened: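 Kinetic calcium assay, 1 s sampling over 3 min at Ex/Em 480/540, in HEK293 cells engineered with human KISS1R; compounds delivered in DMSO after 1 h dye loading.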

[20] = molecular target: Beta-2 adrenergic receptor (Homo sapiens) (UniProt P07550); experiment: Adrenergic beta2 receptor (ADRB2) small molecule agonists, cell-based qHTS assay (AID 1963593);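 note: CHO cells stably overexpressing human ADRB2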
Procedure, shortened: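 CHO cells stably over-expressing ADRB2 were plated overnight at 37C, then dosed with compounds plus a stimulation mix containing 100uM IBMX and 25uM Ro-20-1724 for 0.5hr at room temperature. cAMP was measured by HTRF competition, 1hr.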

5-hydroxytryptamine receptor 2A (Homo sapiens), sequence (P28223 whole entry, looked up): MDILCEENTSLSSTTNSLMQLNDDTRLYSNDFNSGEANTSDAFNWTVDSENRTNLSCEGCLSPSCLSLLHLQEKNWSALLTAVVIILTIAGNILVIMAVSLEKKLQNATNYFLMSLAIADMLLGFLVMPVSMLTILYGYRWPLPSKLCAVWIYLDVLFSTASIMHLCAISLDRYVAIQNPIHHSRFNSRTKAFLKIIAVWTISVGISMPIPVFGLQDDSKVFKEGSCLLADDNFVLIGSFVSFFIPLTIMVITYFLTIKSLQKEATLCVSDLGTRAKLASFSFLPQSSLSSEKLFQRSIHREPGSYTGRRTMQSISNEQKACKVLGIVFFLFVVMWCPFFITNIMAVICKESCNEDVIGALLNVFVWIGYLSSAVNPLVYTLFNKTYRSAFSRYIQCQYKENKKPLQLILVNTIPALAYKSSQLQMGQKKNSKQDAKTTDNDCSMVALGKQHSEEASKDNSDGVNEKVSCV
Muscarinic acetylcholine receptor M1 (Homo sapiens), sequence (P11229 whole entry, looked up): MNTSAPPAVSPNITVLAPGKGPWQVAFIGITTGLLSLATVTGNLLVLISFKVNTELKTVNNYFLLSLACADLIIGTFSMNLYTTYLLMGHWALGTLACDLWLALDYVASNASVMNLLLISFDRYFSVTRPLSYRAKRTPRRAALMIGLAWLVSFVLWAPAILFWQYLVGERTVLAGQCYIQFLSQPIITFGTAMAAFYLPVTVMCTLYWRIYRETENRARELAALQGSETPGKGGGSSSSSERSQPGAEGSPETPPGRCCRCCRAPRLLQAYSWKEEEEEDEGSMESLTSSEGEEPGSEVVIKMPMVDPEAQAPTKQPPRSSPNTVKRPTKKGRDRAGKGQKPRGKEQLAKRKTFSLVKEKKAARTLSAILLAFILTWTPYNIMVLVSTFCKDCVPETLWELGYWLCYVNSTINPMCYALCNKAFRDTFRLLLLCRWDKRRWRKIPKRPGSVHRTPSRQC
D(2) dopamine receptor (Homo sapiens), sequence (P14416 whole entry, looked up): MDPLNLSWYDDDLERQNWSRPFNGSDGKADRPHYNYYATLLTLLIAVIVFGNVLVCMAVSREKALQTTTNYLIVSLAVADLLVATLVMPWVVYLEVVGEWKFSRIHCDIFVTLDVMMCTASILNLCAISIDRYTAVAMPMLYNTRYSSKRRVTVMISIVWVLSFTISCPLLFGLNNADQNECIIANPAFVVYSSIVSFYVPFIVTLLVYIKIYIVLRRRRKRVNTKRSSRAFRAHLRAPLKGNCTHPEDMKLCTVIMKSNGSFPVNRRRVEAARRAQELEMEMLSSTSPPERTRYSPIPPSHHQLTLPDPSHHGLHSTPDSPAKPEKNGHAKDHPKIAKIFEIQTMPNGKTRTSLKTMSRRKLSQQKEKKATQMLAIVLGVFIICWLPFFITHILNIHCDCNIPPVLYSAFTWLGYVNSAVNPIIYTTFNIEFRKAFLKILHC
Beta-2 adrenergic receptor (Homo sapiens), sequence (P07550 whole entry, looked up): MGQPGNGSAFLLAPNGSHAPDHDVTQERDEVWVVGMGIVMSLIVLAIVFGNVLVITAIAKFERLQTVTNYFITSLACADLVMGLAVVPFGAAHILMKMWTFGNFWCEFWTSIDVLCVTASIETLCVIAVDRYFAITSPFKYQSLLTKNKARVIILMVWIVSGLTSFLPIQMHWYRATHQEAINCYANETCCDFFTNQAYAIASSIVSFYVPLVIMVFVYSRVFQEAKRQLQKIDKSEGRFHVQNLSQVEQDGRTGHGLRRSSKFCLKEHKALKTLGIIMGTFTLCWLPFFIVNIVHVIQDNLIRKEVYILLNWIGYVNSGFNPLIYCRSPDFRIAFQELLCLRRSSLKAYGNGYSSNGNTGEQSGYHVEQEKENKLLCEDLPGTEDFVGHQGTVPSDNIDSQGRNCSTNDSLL
KiSS-1 receptor (Homo sapiens), sequence (Q969F8 whole entry, looked up): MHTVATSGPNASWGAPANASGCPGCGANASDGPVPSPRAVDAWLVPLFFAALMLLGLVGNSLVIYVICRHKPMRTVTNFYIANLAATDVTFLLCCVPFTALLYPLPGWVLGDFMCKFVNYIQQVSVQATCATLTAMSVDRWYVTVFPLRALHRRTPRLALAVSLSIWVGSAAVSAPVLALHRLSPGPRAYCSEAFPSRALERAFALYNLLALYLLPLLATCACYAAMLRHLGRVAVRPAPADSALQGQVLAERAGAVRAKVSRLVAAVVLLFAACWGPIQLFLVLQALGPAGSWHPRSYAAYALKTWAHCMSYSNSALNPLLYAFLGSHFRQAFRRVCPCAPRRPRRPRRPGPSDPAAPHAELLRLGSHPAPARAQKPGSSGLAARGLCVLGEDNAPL

| SMILES | Potency [1] | Potency [2] | Potency [3] | Potency [4] | Potency [5] | Potency [6] | Potency [7] | Potency [8] | Potency [9] | Potency [10] | Potency [11] | Potency [12] | Potency [13] | Potency [14] | Potency [15] | Potency [16] | Potency [17] | Potency [18] | Potency [19] | Potency [20] |
| --- | --- | --- | --- | --- | --- | --- | --- | --- | --- | --- | --- | --- | --- | --- | --- | --- | --- | --- | --- | --- |
| CCCCCCCCCCCCCCCCN | inactive | inactive | inactive | inactive | inactive | inactive | inactive | inactive | inactive | 23.9 µM (active) | inactive | inactive | inactive | inactive | inactive | inactive |  |  |  |  |
| CCOc1ccc(NS(=O)(=O)c2ccc(N)cc2)nn1 | inactive | inactive | inactive |  |  | inactive | inactive | inactive |  | inactive |  | inactive | inactive | inactive | inactive | inactive | inactive | inactive |  |  |
| O=C(Nc1cccc(Cl)c1)OCC#CCCl | 17.2 µM (active) | 12.2 µM (active) | inactive |  |  |  | inactive |  |  | inactive | inactive | inactive |  |  | inactive | inactive | inactive | inactive | inactive | inactive |
| Cc1cccc2c1cc1ccc3cccc4ccc2c1c34 | inactive | inactive |  |  |  | inactive | inactive | inactive |  | inactive | inactive |  |  |  | inactive | inactive | inactive | inactive | inactive | inactive |
| Cc1cccc(C)c1NC(=O)C(C)N (stereo not given) | inactive | inactive | inactive | inactive | inactive | inactive | inactive | inactive |  |  |  |  | inactive | inactive | inactive |  |  | inactive |  | inactive |
| CC/C(=C(/c1ccc(O)cc1)c1ccc(OCCN(C)C)cc1)c1ccccc1 | 18 µM (active) | inactive |  |  |  | 26.9 µM (active) |  |  |  | 28.8 µM (active) | 13.9 µM (active) |  |  |  |  | inactive |  |  | inactive |  |
| Nc1nc(Cl)nc2c1ncn2[C@H]1C[C@H](O)[C@@H](CO)O1 | inactive | inactive | inactive |  |  |  | inactive | inactive | 0.572 µM (active) |  |  |  | 60.7 µM (active) |  | inactive | inactive |  | inactive | inactive |  |
| COc1cc(C(C)(C)C)c(O)c(C(C)(C)C)c1 | inactive | 48.6 µM (active) | inactive |  |  | inactive |  | inactive |  | inactive |  | inactive |  |  | inactive |  | inactive | inactive | inactive | inactive |
| C[C@@H](NCCCc1cccc(C(F)(F)F)c1)c1cccc2ccccc12 | 29.8 µM (active) | inactive | inactive | inactive | inactive | inactive | inactive |  | inactive | 23.9 µM (active) | inactive |  |  |  |  | inactive |  |  |  |  |
| CCOc1ccc2nc(N)sc2c1 | inactive | inactive |  |  |  |  |  | inactive | inactive | inactive |  | inactive | inactive | inactive | inactive |  | inactive | inactive | inactive |  |
| CNc1ncnc2nc[nH]c12 | inactive | inactive | inactive |  |  | inactive | inactive |  |  | inactive | inactive | inactive | inactive | inactive | inactive |  | inactive | inactive | inactive | inactive |
| O=C(Cl)c1ccc(Cl)cc1Cl | inactive | inactive | inactive | inactive | inactive | inactive | inactive |  | inactive |  | inactive | inactive |  | inactive | inactive | inactive |  |  |  | inactive |
| CCOC(=O)c1ccccc1OC | inactive | inactive | inactive |  |  | inactive | inactive | inactive |  |  |  |  | inactive | inactive | inactive | inactive | inactive | inactive |  |  |
| [Cl][Bi]([Cl])([c]1ccccc1)([c]1ccccc1)[c]1ccccc1 | 6.08 µM (active) | 1.53 µM (active) | inactive | inactive | inactive | 4.05 µM (active) |  | 9.07 µM (active) |  |  | inactive |  |  |  | inactive | inactive | inactive | 13.6 µM (active) |  |  |
